From PubChem BioAssay AID2129 (The Scripps Research Institute Molecular Screening Center, 2009)
Screen size: about 320,000 compounds; about 2,200 (0.69%) were called active.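 The calls were made as follows: active = inhibition above the mean of all tested compounds plus 3 SD, cutoff set per campaign (cut at about 30% in these data); inactive = the rest.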 Only a selection was taken, and actives are over-represented in it overall.

Molecular target: Bcl-2-like protein 1 (Homo sapiens) (UniProt Q07817)
Sequence (Q07817 whole entry, looked up): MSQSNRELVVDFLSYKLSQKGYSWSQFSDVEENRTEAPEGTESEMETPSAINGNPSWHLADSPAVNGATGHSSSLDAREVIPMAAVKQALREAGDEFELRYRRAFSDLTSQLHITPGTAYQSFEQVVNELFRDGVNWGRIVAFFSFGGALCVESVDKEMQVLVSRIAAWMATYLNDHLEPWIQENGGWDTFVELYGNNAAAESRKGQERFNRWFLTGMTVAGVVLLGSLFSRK
Assay: inhibitors of human Bcl-xL, primary screen, biochemical, fluorescence polarization, HTS (AID 2129);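 also: 0% = DMSO wells and 100% = unlabeled Bim-BH3 peptide competitor; inhibitors lower millipolarization by displacing the labeled peptide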
Conditions: GST-Bcl-xL / FITC-Bim BH3 peptide fluorescence polarization; at 10.9 µM; hits give high values

inhibition, inactive:
CCCOc1ccc(C2c3c(oc4cc(C)c(C)cc4c3=O)C(=O)N2CCCN2CCOCC2)cc1 (centres undefined) 11.6%
N#CCc1c(C#N)c(N)nc(N2CCCC2)c1C#N 1.69%
C/C(=N\Nc1ncc(Cl)cc1Cl)c1ccc(S(=O)(=O)NCc2ccco2)cc1 3.34%
Cc1ccc2nc(SCC(=O)N3CC(C)OC(C)C3)nc(=O)n2c1 (centres undefined) 5.27%
CCc1ccc(NC(=O)Nc2ccncc2)cc1 -0.23%
O=C(O)c1ccc2c3c(cccc13)C(=O)N(OS(=O)(=O)c1ccccc1)C2=O -6.08%
CCN1C(=O)[C@@H]2[C@@H](c3ccc(-c4ccc(OC)cc4)c(OC)c3)N3CCC[C@@]3(C(=O)OC)[C@@H]2C1=O 4.65%
COc1ccc(CCn2ccc(O)c(Cc3ccc(Cl)cc3Cl)c2=O)cc1OC 4.67%
CCOc1ccc(C(=O)NC(C(=O)NCc2ccccn2)C(C)C)cc1 (centres undefined) -3.49%
CCOC(=O)c1oc2c(CN3CCN(CCO)CC3)c(O)c(CC)cc2c(=O)c1-c1nc2ccccc2s1 4.57%
Cc1cc([N+](=O)[O-])ccc1NCc1cccc([N+](=O)[O-])c1 3.28%
COc1cc(SC)ccc1C(=O)Nc1cc(C)ccn1 -0.05%
CCCCOP(=O)(c1ccc(N(C)C)cc1)C(O)c1cc(OC)ccc1OC (centres undefined) 5.82%
Cc1c(NC(=O)CSc2nnc(-c3cccnc3)n2N)c(=O)n(-c2ccccc2)n1C -1.43%
O=C(COC(=O)c1cccc(Br)c1)Nc1cccc2c1C(=O)c1ccccc1C2=O 13.1%
CN(C)/C=C1/Nc2ccccc2C1=O 18.7%
CCCCCCNS(=O)(=O)c1ccccc1Br -2.11%
CCOCCCNc1nc(-c2ccccc2)nc2ccccc12 1.72%
Cc1cc2occ(CC(=O)NNC(=O)c3ccccc3F)c2cc1C 0.46%
CCOc1ccc(-n2c(SCC(=O)NC3CCS(=O)(=O)C3)nnc2-c2cccnc2)cc1 (centres undefined) -6.49%
CNC(C)C#Cc1ccc2sc3cc(OC)c(OC)cc3c(=O)c2c1 (centres undefined) 0.94%
O=C(NCCc1ccccc1)C1CCN(S(=O)(=O)c2ccc(Br)s2)CC1 2.98%
CN(C)NC(=O)C(NC(=O)c1ccc(N)cc1)C12CC3CC(CC(C3)C1)C2 (centres undefined) -0.78%
CCN(CC(=O)Nc1cccc(S(=O)(=O)N2CCCCC2)c1)Cc1ccccc1 1.24%
Cc1ccc(NC(=O)CSCC(=O)N2CCOCC2)cc1 1.4%
Cc1nc2cc(NC(=O)NCc3ccccc3)ccc2o1 -3.22%
CCN(c1ccccc1)S(=O)(=O)c1ccc(OCC(=O)N2CCCC2)cc1 3.8%
COc1cc(C(=O)N2C(=O)c3cccc(N)c3C2=O)cc(OC)c1OC 11.8%
O=C1c2ccccc2C(=O)c2c1cccc2N1CCN(Cc2ccccc2)CC1 7.24%
CC1(C)Cc2c(C#N)c(SCc3nc4ccccc4[nH]3)nc(N3CCOCC3)c2CO1 6.67%
O=C(c1ccc(Cl)cc1)N1N=C(c2ccccn2)CC1(O)C(F)(F)F (centres undefined) -13%
CCC1(C)Cc2c(sc3nc(SC)[nH]c(=O)c23)CO1 (centres undefined) 0.11%
O=C(COc1cccc(Cl)c1)NCc1ccccc1 3.14%
CN(C(=O)COC(=O)c1nc(Cl)ccc1Cl)C1CCS(=O)(=O)C1 (centres undefined) -2.39%
COc1ccc(NC(=O)c2sccc2SCC#N)cc1 8.42%
CN(C)[C@@H]1C(=O)C(C(N)=O)=C(O)[C@@]2(O)C(=O)C3=C(O)c4c(O)ccc(Cl)c4[C@@H](O)[C@H]3C[C@@H]12 15.2%
O=C1CCC(=O)N1c1ccc(NCCc2ccccc2F)c([N+](=O)[O-])c1 4.81%
CCCc1nc2scc(-c3ccc(C)cc3)c2c(=O)n1N 1.66%
CC1CCN(Cc2nc3c(c(=O)n(C)c(=O)n3C)n2CCc2ccccc2)CC1 -4.09%
O=C(NCc1cc(C(F)(F)F)cc(C(F)(F)F)c1)C1CC(c2cccc(F)c2)=NO1 (centres undefined) 1.88%
CCN(CC)CCNc1nc(-c2ccc(OC(F)F)cc2)c(C)s1 4.61%
COc1ccccc1N1CCN(c2nc(C)cc(=O)[nH]2)CC1 1.46%
CCOCC(=O)NCc1ccc2c(c1)cc(C)n2C 19.5%
CCc1c(C)nc2c(OC)cccc2c1Cl 7.8%
Cc1ccc(CNC(=O)C(=O)c2cn(CC(=O)N3CCCC3)c3ccccc23)cc1 5.15%
CN(C)CCCCCN(C)Cc1cc2ccccc2o1 0.68%
COc1ccc(C(=O)N(CCN2CCOCC2)CC(=O)NC2CCCC2)cc1OC -2.67%
Cc1ccc(CSCC(=O)N(C)CC(=O)Nc2ccc(C)cc2)cc1 1.73%
COc1ccccc1C(=O)N/C(=C/c1ccc2c(c1)OCO2)C(=O)Nc1cccc(C(=O)O)c1 8.09%

inhibition, active:
Cc1nn(C(=O)c2ccoc2C)c(N)c1-c1ccccc1 173%
Cc1cc(C)c(/C=C2\C(=O)Nc3ccccc32)[nH]1 163%
COc1ccc(CN(C)Cc2nc3cc(OC)c(OC)cc3c(=O)[nH]2)c(OC)c1 85.4%
Cc1ccc2nc(COc3ccc(N(C)S(=O)(=O)c4ccccc4)cc3)cc(=O)n2c1 36.5%
COc1ccc(-c2onc3ccc(C(C)=O)cc23)cc1 178%
Fc1ccc(CNc2nc3ccccc3n3nnnc23)cc1 49%
O=C(Cc1nc2ccccc2[nH]c1=O)c1ccc(Cl)cc1 34.1%
CC[N+](C)(CC)CCC[n+]1c(-c2ccccc2)c2cc(N)ccc2c2ccc(N)cc21 123%
CCOc1ccc2nc(N3CCCN(C(=O)Nc4ccccc4C)CC3)c(C#N)cc2c1 46.6%
O=c1ccc2c(-c3ccccc3S(=O)(=O)O)c3ccc(O)c(O)c3oc-2c1O 92.5%
